Assay outcomes from PubChem.
DT40 TDP1 CPT = qHTS for Inhibitors of human tyrosyl-DNA phosphodiesterase 1 (TDP1): qHTS in cells in presence of CPT. chicken DT40 Tdp1-/-;hTDP1 cells + 20 nM CPT, ATP luminescence, 48 h. 420,000 tested, 12% active. AID 686979, 2013. Potency, µM (top dose mostly 46.2 µM), for the others: at the highest dose activity change, negative = growth inhibition, actives largely listed as inhibitors; also: % is scaled to controls: 0 for no effect and ±100 for the full control effect; nearly all actives have a fitted effect of over 55% in size
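Chicken DT40 Tdp1-/- cells complemented with human TDP1, 400 cells/well, exposed to compounds plus 20 nM camptothecin for at least 48 h at 37 C; viability read as ATP content by CellTiter-Glo luminescence.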
TDP1 cell noCPT = qHTS for Inhibitors of human tyrosyl-DNA phosphodiesterase 1 (TDP1): qHTS in cells in absence of CPT | Potency, µM (top dose mostly 46.2 µM), for the others: at the top dose activity change, negative = growth inhibition, hits mostly inhibitors | AID 686978, 2013 | 420,000 tested, 15% active | DT40 Tdp1-/- hTDP1 cells, no CPT, ATP luminescence, 48 h; also: % is scaled to controls: 0 for no effect and ±100 for the full control effect; nearly all actives have a fitted effect of over 55% in size
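Chicken DT40 Tdp1-/- cells complemented with human TDP1, screened without camptothecin (DMSO vehicle only), 400 cells/well. Compounds pin-transferred, cells incubated at 37 °C for at least 48 hr. Growth read as ATP-dependent luminescence (CellTiter-Glo, 30 min at RT).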
HT1080-NT tox = qHTS for induction of synthetic lethality in tumor cells producing 2HG: qHTS for the HT-1080-NT fibrosarcoma cell line; AID 686970, 2013; Potency, µM (series often up to 46.1 µM), without a hit: at the highest dose activity, negative = less viability, actives largely listed as cytotoxic; HT-1080-NT fibrosarcoma viability, CellTiter-Glo ATP luminescence, 48 h; 360,000 tested, 1.6% active;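 also: NT is the 2HG producing partner of a matched IDH1 knockdown line; 0% = DMSO-treated cells and -100% = media-only wells without cells; nearly all actives have a fitted effect of over 55% in size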
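Compounds were tested in concentration-response format on HT-1080-NT cells for 48 hours at 37 degrees C. Cell viability came from CellTiter-Glo luminescence; curves were classified by r2, response magnitude and activity.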
HT1080 IDH1KD tx = qHTS for induction of synthetic lethality in tumor cells producing 2HG: qHTS for the HT-1080-IDH1KD cell line. HT-1080 IDH1 knockdown viability, ATP luminescence, 48 h. Potency, µM (top dose mostly 46.1 µM), for the others: top-dose activity, negative = toxicity, most hits filed as cytotoxic. 360,000 tested, 2% active;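 also: 0% = DMSO wells and -100% = cell-free medium wells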
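CellTiter-Glo luminescence after 48 h compound exposure at 37 degrees C of IDH1-knockdown HT-1080 cells in 5% FBS RPMI. %Activity scaled between DMSO wells and cell-free media wells, with curves fitted and assigned curve classes.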
TGFb SMAD3 inh = qHTS for Inhibitors of TGF-b; HepG2 CAGA-GFP TGF-b/SMAD3 reporter, GFP fluorescence, 18 h; TGF-beta stimulated, 500 pg/mL final; Potency, µM (doses to about 46.1 µM), for the others: top-dose activity, negative = inhibition, actives largely listed as inhibitors; 410,000 tested, 1.2% active; also: % is scaled to controls: 0 for no effect and ±100 for the full control effect; nearly all actives have a fitted effect of over 65% in size
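First, reporter cells (HEPG2 CAGA-GFP) rested 2 h at 37 degrees C. Next, compounds were pinned in and TGF-beta added to 500 pg/mL final. After 18 h, GFP was imaged per cell and summed per well.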
HepG2 tox = qHTS for Inhibitors of TGF-b: Cytotox Counterscreen; HepG2 CAGA-GFP viability, ATP luminescence, 18 h; Potency, µM (highest dose often 46.1 µM), for the others: at the highest dose activity change, negative = cytotoxicity, usual class: cytotoxic; 410,000 tested, 0.76% active
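HepG2 CAGA-GFP cells (1000/well, DMEM with 1% FBS) received compound, then TGF-beta at 500 pg/mL final, and were incubated 18 hours at 37 degrees C. Viability was read by CellTiter-Glo luminescence. Media-only wells were set as complete cell-killing and DMSO as no toxicity.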
Active calls of the source: *; [ ] = dose if it differs, or a comment. The list is not random: actives were taken first. Their share in the collection is about 17%. Calls follow the shape of the dose curve; as a rule, active = well fitted curve in the direction sought with a large enough effect; inconclusive = small, poorly fitted or top-dose-only effect, or another doubt; inactive = no such curve, though single readings can be large; an effect the other way counts as inactive or inconclusive. Potency is read from the fitted curve at half-maximal effect.

`C[C@H](CO)N1C[C@H](C)[C@@H](CN(C)Cc2ccc(Cl)c(Cl)c2)OCc2cnnn2CCCC1=O` gave DT40 TDP1 CPT inconclusive, TDP1 cell noCPT inconclusive, HT1080-NT tox -5%, HT1080 IDH1KD tx -1%, TGFb SMAD3 inh inconclusive and HepG2 tox -80%.
CCCCCCCC(=O)N/N=C/c1ccco1 was read as DT40 TDP1 CPT -6%, TDP1 cell noCPT -11%, HT1080-NT tox 12%, HT1080 IDH1KD tx 13%, TGFb SMAD3 inh -4% and HepG2 tox -11%.
For Cc1cc(C)cc(C(=O)NCC(c2ccc(N(C)C)cc2)N2CCCC2)c1 (stereo not drawn) the results were DT40 TDP1 CPT 15µM*, TDP1 cell noCPT 16µM*, TGFb SMAD3 inh -37% and HepG2 tox -48%.
`CCN(CC)CCNC(=O)c1cc2c(=O)n(C)c3ccccc3c2s1` gave DT40 TDP1 CPT 18µM*, TDP1 cell noCPT 21µM*, HT1080-NT tox inconclusive, HT1080 IDH1KD tx inconclusive, TGFb SMAD3 inh -18% and HepG2 tox -53%.
Screening COc1cc(NC(C)CCCN)c2nc(C)ccc2c1Oc1ccc(F)cc1 (stereo not drawn) returned DT40 TDP1 CPT 26µM*, TDP1 cell noCPT 10µM*, HT1080-NT tox -10%, HT1080 IDH1KD tx -29%, TGFb SMAD3 inh inconclusive and HepG2 tox -104%.
Screening CCOC(=O)c1ccc(NC(=O)C2CCCN(c3cnccn3)C2)cc1 (stereo not drawn) returned DT40 TDP1 CPT inconclusive, TDP1 cell noCPT 15µM*, HT1080-NT tox 16%, HT1080 IDH1KD tx -2%, TGFb SMAD3 inh -10% and HepG2 tox -9%.
For CCCOc1ccc(C(=O)N(Cc2ccco2)Cc2ccco2)cc1 the results were DT40 TDP1 CPT inconclusive, TDP1 cell noCPT inconclusive, TGFb SMAD3 inh -22% and HepG2 tox 3%.
CCc1nn(CC(=O)NCc2ccco2)c(=O)c2cc3cc(F)ccc3n12 was read as DT40 TDP1 CPT -1%, TDP1 cell noCPT -2%, TGFb SMAD3 inh -16% and HepG2 tox -3%.
`CN1/C(=C\C(=O)C(F)F)C(C)(C)c2ccccc21` gave DT40 TDP1 CPT -7%, TDP1 cell noCPT -28%, HT1080-NT tox 3%, HT1080 IDH1KD tx 5%, TGFb SMAD3 inh 16% and HepG2 tox 3%.
O=C(COc1ccc(Br)cc1CNCCc1ccccc1)NCc1ccccc1 was read as DT40 TDP1 CPT 12µM*, TDP1 cell noCPT 7.3µM*, HT1080-NT tox 21µM*, HT1080 IDH1KD tx inconclusive, TGFb SMAD3 inh inconclusive and HepG2 tox 13µM*.
Screening Cc1ccc(C(=O)N2CCN(c3ccc([N+](=O)[O-])c(N4CCOCC4)c3)CC2)cc1 returned DT40 TDP1 CPT 29µM*, TDP1 cell noCPT inconclusive, HT1080-NT tox 8%, HT1080 IDH1KD tx 6%, TGFb SMAD3 inh -21% and HepG2 tox -13%.
`CC(C)(C)c1ccc2c(c1)OC(C(=O)N/N=C/c1ccc([N+](=O)[O-])o1)CO2` (stereo not drawn) gave DT40 TDP1 CPT 16µM*, TDP1 cell noCPT 12µM*, HT1080-NT tox -25%, HT1080 IDH1KD tx inconclusive, TGFb SMAD3 inh -10% and HepG2 tox -34%.
For Cc1ccc(NC(=O)COC(=O)C2(C)CC2(Cl)Cl)cc1S(=O)(=O)N1CCOCC1 (stereo not drawn) the results were DT40 TDP1 CPT 21µM*, TDP1 cell noCPT 23µM*, HT1080-NT tox -1%, HT1080 IDH1KD tx 2%, TGFb SMAD3 inh -13% and HepG2 tox -28%.
For O=C(Nc1cccc2c1CCCC2)c1cc([N+](=O)[O-])ccc1Cl the results were DT40 TDP1 CPT inconclusive, TDP1 cell noCPT 26µM*, HT1080-NT tox 16µM*, HT1080 IDH1KD tx 21µM*, TGFb SMAD3 inh inconclusive and HepG2 tox -46%.
`O=C(NCC(c1ccco1)N1CCc2ccccc21)c1ccccc1Cl` (stereo not drawn) gave DT40 TDP1 CPT inconclusive, TDP1 cell noCPT inconclusive, HT1080-NT tox 1%, HT1080 IDH1KD tx 1%, TGFb SMAD3 inh -14% and HepG2 tox 1%.
Screening Cc1cccc2sc(NNC(=O)C3COc4ccccc4O3)nc12 (stereo not drawn) returned DT40 TDP1 CPT inconclusive, TDP1 cell noCPT inconclusive, HT1080-NT tox -3%, HT1080 IDH1KD tx -5%, TGFb SMAD3 inh -12% and HepG2 tox -8%.
For CCOC(=O)C1=C(CN2CCN(c3ccccc3F)CC2)NC(=O)NC1c1ccc(Cl)cc1 (stereo not drawn) the results were DT40 TDP1 CPT 26µM*, TDP1 cell noCPT 16µM*, TGFb SMAD3 inh -9% and HepG2 tox -7%.
Screening O=S(=O)(c1ccc(F)cc1)N1CCN(c2nc(-c3cccs3)nc3ccccc23)CC1 returned DT40 TDP1 CPT inconclusive, TDP1 cell noCPT inconclusive, HT1080-NT tox 8%, HT1080 IDH1KD tx 22%, TGFb SMAD3 inh -2% and HepG2 tox -23%.
For O=C(/C(=C/O)N=Nc1ccc(Cl)cc1)c1ccncc1 the results were DT40 TDP1 CPT 15µM*, TDP1 cell noCPT 26µM*, HT1080-NT tox inconclusive, HT1080 IDH1KD tx 21µM*, TGFb SMAD3 inh inconclusive and HepG2 tox -100%.
Screening O=C(COCc1cc(-c2ccco2)on1)Nc1cccc(O)c1 returned DT40 TDP1 CPT -25%, TDP1 cell noCPT -21%, TGFb SMAD3 inh 0% and HepG2 tox -5%.
Screening CCOC(=O)c1c(C)[nH]c(C)c1C(=O)CSc1nc2ccccc2c(=O)n1-c1ccc(C)cc1 returned DT40 TDP1 CPT 9%, TDP1 cell noCPT 10%, HT1080-NT tox 6%, HT1080 IDH1KD tx 3%, TGFb SMAD3 inh 9% and HepG2 tox 8%.
O=C(COc1ccc(/C=N/NC(=O)c2cc3ccccc3o2)cc1Cl)Nc1ccccc1 was read as DT40 TDP1 CPT 5.2µM*, TDP1 cell noCPT 6.5µM*, HT1080-NT tox inconclusive, HT1080 IDH1KD tx inconclusive, TGFb SMAD3 inh 2µM* and HepG2 tox -69%.
